Results from PubChem BioAssay (NCATS).
Where “and” joins values, the source holds several entries; their conditions need not be identical. Identical values can stand only once. Records with an inconclusive call do not appear. A number with no mark means an inactive call. Calls of active or inactive are those of the source. The call rests on the fitted dose curve; in most records, active means well fitted curve in the direction sought with a large enough effect; inconclusive means small, poorly fitted or top-dose-only effect, or another doubt; inactive means no such curve, though single readings can be large; an effect the other way counts as inactive or inconclusive.

Assays:
[1] = target: Cellular tumor antigen p53 (Homo sapiens) (UniProt P04637); test: Primary qHTS for small molecule compounds that upregulate eGFP-tagged delta133p53alpha (in N-terminal) cells. (AID 2060322); conditions: NCI-H358 eGFP-delta133p53alpha fluorescence, 24 h; activation: stronger effect = higher value; further: nearly all actives have a fitted effect of over 75% in size; further: potency means the concentration at half of the fitted maximal effect;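 on activation: cells pre-induced with doxycycline then dosed without doxycycline; 0% = DMSO vehicle and 100% = reference activator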
Sequence of Cellular tumor antigen p53 (Homo sapiens) (P04637 whole entry, looked up): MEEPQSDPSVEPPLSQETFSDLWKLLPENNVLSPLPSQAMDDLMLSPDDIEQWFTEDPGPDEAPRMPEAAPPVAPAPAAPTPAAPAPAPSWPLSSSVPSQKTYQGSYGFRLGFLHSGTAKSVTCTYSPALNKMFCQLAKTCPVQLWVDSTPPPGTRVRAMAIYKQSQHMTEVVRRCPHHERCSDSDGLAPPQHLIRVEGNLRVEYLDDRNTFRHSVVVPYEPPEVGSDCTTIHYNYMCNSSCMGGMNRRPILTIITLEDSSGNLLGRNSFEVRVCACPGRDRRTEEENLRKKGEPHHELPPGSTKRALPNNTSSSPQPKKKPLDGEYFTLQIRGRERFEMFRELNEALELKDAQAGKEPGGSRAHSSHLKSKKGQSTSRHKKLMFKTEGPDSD
How it was run: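 NCI-H358 cells pre-induced 24 h with 10 ng/ml doxycycline for eGFP-delta133p53alpha, plated dox-free and exposed 24 h at 37C to titrated compounds. Fixed, Hoechst-stained; gated GFP peak intensity by laser scanning cytometry, normalized to DMSO (0%) and 57.5 uM 5-azacytidine (100%).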

[2] = target: Retinaldehyde dehydrogenase 3 (Homo sapiens) (UniProt P47895); test: qHTS for Inhibitors of the Aldehyde Dehydrogenase Family (ALDH1A3) Confirmatory screens (AID 2061311); conditions: ALDH inhibition qHTS; series mostly up to 46 µM; further: nearly all actives have a fitted effect of over 60% in size; further: potency means the concentration at half of the fitted maximal effect
[3] = target: Aldehyde dehydrogenase, mitochondrial (Homo sapiens) (UniProt P05091); test: qHTS for Inhibitors of the Aldehyde Dehydrogenase Family (ALDH2) Primary screen (AID 2061308); conditions: ALDH2 enzyme inhibition qHTS, 1536-well; series mostly up to 56 µM;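 further: plate controls were vehicle for no effect and reference inhibitor for full effect; nearly all actives have a fitted effect of over 55% in size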
[4] = BET inhibitor-based combinations targeting novel dependencies in MECOM-rearranged (r) AML: OCI-AML3 cell line (AID 2202232); conditions: CellTiter-Glo luminescence, 48 h; Potency: OCI-AML3 viability; series mostly up to 46 µM; further: nearly all actives have a fitted effect of over 35% in size; further: potency means the concentration at half of the fitted maximal effect
How it was run: (§1)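 Cells were plated at 500 per well and exposed to an 11-point dose series of each drug for 48 hr. Viability was measured by CellTiter-Glo luminescence, normalized to DMSO and empty-well controls, and summarized as AUC and per-cell-line Z-AUC.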

[5] = BET inhibitor-based combinations targeting novel dependencies in MECOM-rearranged (r) AML: HNT-34 cell line (AID 2202234); conditions: HNT-34 AML viability, CellTiter-Glo luminescence, 48 h; series mostly up to 46 µM; further: nearly all actives have a fitted effect of over 35% in size; further: potency means the concentration at half of the fitted maximal effect
How it was run: (§2)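 Activity is given as area under the curve and as Z-AUC, mean-centred within each cell line. It comes from 11-point dose curves normalized to DMSO and empty wells. CellTiter-Glo luminescence was read after 48 hr drug exposure of 500 cells/well.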

[6] = BET inhibitor-based combinations targeting novel dependencies in MECOM-rearranged (r) AML: UCSD-AML1 cell line (AID 2202235); conditions: UCSD-AML1 AML cells viability, CellTiter-Glo, 48 h; series mostly up to 46 µM; further: nearly all actives have a fitted effect of over 40% in size; further: potency means the concentration at half of the fitted maximal effect
How it was run: as §2

[7] = BET inhibitor-based combinations targeting novel dependencies in MECOM-rearranged (r) AML: AML-191 cell line (AID 2202236; further: nearly all actives have a fitted effect of over 35% in size; further: potency means the concentration at half of the fitted maximal effect); conditions: AML-191 viability, CellTiter-Glo luminescence, 48 h; series mostly up to 46 µM
How it was run: as §1

[8] = BET inhibitor-based combinations targeting novel dependencies in MECOM-rearranged (r) AML: AML-194 cell line (AID 2202237; further: nearly all actives have a fitted effect of over 40% in size; further: potency means the concentration at half of the fitted maximal effect); conditions: AML-194 (MECOM-r AML) viability, CellTiter-Glo, 48 h; series mostly up to 46 µM
How it was run: as §1

[9] = target: Retinaldehyde dehydrogenase 3 (Homo sapiens) (UniProt P47895); test: qHTS for Inhibitors of the Aldehyde Dehydrogenase Family (ALDH1A3) Primary screen (AID 2061315); conditions: ALDH inhibition qHTS; series mostly up to 56 µM;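 further: plate controls were DMSO vehicle for no effect and reference inhibitor for full effect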
[10] = BET inhibitor-based combinations targeting novel dependencies in MECOM-rearranged (r) AML: SET-2 cell line (AID 2202231); conditions: SET-2 AML cells viability, CellTiter-Glo luminescence, 48 h; viability: stronger effect = lower value, concentration not given here; further: nearly all actives have a fitted effect of over 35% in size; further: potency means the concentration at half of the fitted maximal effect;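 on viability: plate controls were DMSO treated cells for no effect and wells without cells for full effect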
How it was run: as §1

[11] = BET inhibitor-based combinations targeting novel dependencies in MECOM-rearranged (r) AML: MV-4-11 cell line (AID 2202233); conditions: MV-4-11 AML viability, CellTiter-Glo luminescence, 48 h; series mostly up to 46 µM; further: potency means the concentration at half of the fitted maximal effect; nearly all actives have a fitted effect of over 45% in size
How it was run: as §2

[12] = target: Retinaldehyde dehydrogenase 3 (Homo sapiens) (UniProt P47895); test: qHTS for Inhibitors of the Aldehyde Dehydrogenase Family (ALDH1A3) Validation screen (AID 2061312); conditions: ALDH1A3 enzyme inhibition qHTS validation, fluorescence; series mostly up to 84.7 µM; further: on the % scale 0 is the no-effect control and ±100 the full control effect; nearly all actives have a fitted effect of over 45% in size
[13] = target: Retinal dehydrogenase 2 (Homo sapiens) (UniProt O94788); test: qHTS for Inhibitors of the Aldehyde Dehydrogenase Family (ALDH1A2) Confirmation screens (AID 2061314); conditions: ALDH1A2 enzyme inhibition qHTS confirmation; series mostly up to 45.9 µM; further: potency means the concentration at half of the fitted maximal effect; nearly all actives have a fitted effect of over 65% in size
[14] = target: Aldehyde dehydrogenase 1A1 (Homo sapiens) (UniProt P00352); test: qHTS for Inhibitors of the Aldehyde Dehydrogenase Family (ALDH1A1) Confirmatory screens (AID 2061316); conditions: ALDH inhibition qHTS; series mostly up to 47.3 µM; further: potency means the concentration at half of the fitted maximal effect; nearly all actives have a fitted effect of over 65% in size

Question: With CC1(C)C=CN2C(=O)C3=CCCN3C(=O)[C@@H]2C[C@@]12Nc1ccccc1C2=O as the molecule, how does the activation [1] read?
Answer: -19.8%

Question: What about the Potency [2] of the same molecule?
Answer: 7.83 µM (active)

Question: What does the source list for COc1cc(N2CCN(C)CC2)ccc1Nc1nccc(-c2cn(C)c3cnccc23)n1?
Answer: Potency [1]: 26.9 µM (active); Potency [3]: inactive; Potency [4]: 14.8 µM (active); Potency [5]: 13.2 µM (active); Potency [6]: 6.61 µM (active); Potency [7]: 13.2 µM (active); Potency [8]: 14.8 µM (active)

Question: Which activation [1] does the source give for NC1CCC(N[C@@H]2C[C@H]2c2ccccc2)CC1 (stereo not given in full) here?
Answer: 3.67% and 27.6%

Question: What about the Potency [3] of the same molecule?
Answer: inactive

Question: What about the Potency [9] of the same molecule?
Answer: inactive

Question: And the Potency [6]?
Answer: 0.0019 µM (active)

Question: And the Potency [7]?
Answer: inactive

Question: What about the Potency [8] of the same molecule?
Answer: inactive

Question: For NC(=O)c1noc([C@H](CCCC2CCCCC2)CC(=O)NO)n1, which activation [1] is on record?
Answer: -7.14%

Question: What about the Potency [3] of the same molecule?
Answer: inactive

Question: What about the Potency [10] of the same molecule?
Answer: 5.9 µM (active)

Question: And the Potency [4]?
Answer: 14.8 µM (active)

Question: And the Potency [11]?
Answer: 18.6 µM (active)

Question: And the Potency [5]?
Answer: 2.95 µM (active)

Question: And the Potency [6]?
Answer: 5.25 µM (active)

Question: What about the Potency [7] of the same molecule?
Answer: 3.72 µM (active)

Question: And the Potency [8]?
Answer: 6.61 µM (active)

Question: With C=C1CCC2C(C)(COC(C)=O)CCCC2(C)C1CCC(C)CC(=O)O (stereo not given) as the molecule, how does the activation [1] read?
Answer: -12.2%

Question: What about the Potency [2] of the same molecule?
Answer: inactive

Question: What about the Potency [9] of the same molecule?
Answer: inactive

Question: Which results are given for OCc1ccc(-c2ccc(-c3ccc(CO)s3)o2)s1?
Answer: activation [1]: 23.8% and 25%; Potency [3]: inactive; Potency [4]: 18.6 µM (active); Potency [11]: 13.2 µM (active); Potency [7]: 26.3 µM (active); Potency [8]: 26.3 µM (active)

Question: With c1nc2nc(Nc3ccc(N4CCOCC4)cc3)nc(NC3CCCCC3)c2[nH]1 as the molecule, how does the activation [1] read?
Answer: -34%

Question: What about the Potency [3] of the same molecule?
Answer: inactive

Question: What about the Potency [10] of the same molecule?
Answer: 4.17 µM (active)

Question: And the Potency [4]?
Answer: 3.32 µM (active)

Question: What about the Potency [11] of the same molecule?
Answer: 0.372 µM (active)

Question: What about the Potency [5] of the same molecule?
Answer: 1.48 µM (active)

Question: Which activation [1] does the source give for Cc1ccc(S(=O)(=O)Nc2cc(Cl)ccc2C(=O)Nc2nc(-c3ccccc3)cs2)cc1 here?
Answer: 7.51%

Question: And the Potency [3]?
Answer: inactive

Question: And the Potency [9]?
Answer: inactive

Question: And the Potency [8]?
Answer: 7.42 µM (active)

Question: Which activation [1] does the source give for CNC(=O)c1c(F)cccc1Nc1nc(Nc2cc3c(cc2OC)CCN3C(=O)CN(C)C)nc2[nH]ccc12 here?
Answer: 42.7%

Question: What about the Potency [3] of the same molecule?
Answer: inactive

Question: What about the Potency [10] of the same molecule?
Answer: 8.33 µM (active)

Question: And the Potency [4]?
Answer: 9.34 µM (active)

Question: And the Potency [11]?
Answer: 7.42 µM (active)

Question: And the Potency [6]?
Answer: 8.33 µM (active)

Question: What about the Potency [7] of the same molecule?
Answer: 8.33 µM (active)

Question: What about the Potency [8] of the same molecule?
Answer: 7.42 µM (active)

Question: With N#CC[C@H](C1CCCC1)n1cc(-c2ncnc3[nH]ccc23)cn1 as the molecule, how does the activation [1] read?
Answer: 7.18% and -12.3%

Question: And the Potency [3]?
Answer: inactive

Question: And the Potency [9]?
Answer: inactive

Question: And the Potency [7]?
Answer: 5.9 µM (active)

Question: With CCCCOc1ccc(C(=O)Nc2ccc(F)cc2F)cc1 as the molecule, how does the activation [1] read?
Answer: -9.74% and -2.39%

Question: And the Potency [3]?
Answer: inactive

Question: What about the viability [10] of the same molecule?
Answer: 103%

Question: What about the Potency [4] of the same molecule?
Answer: inactive

Question: And the Potency [5]?
Answer: inactive

Question: And the Potency [6]?
Answer: inactive

Question: What about the Potency [7] of the same molecule?
Answer: inactive

Question: What about the Potency [8] of the same molecule?
Answer: inactive

Question: Which results are given for COc1ccc(Cn2ccc3ccc(C(=O)NO)cc32)cc1?
Answer: activation [1]: 20.3% and -6.7%; Potency [3]: inactive; Potency [11]: 20.9 µM (active); Potency [8]: 18.6 µM (active)

Question: Which results are given for C=CC(=O)Nc1cccc(Nc2nc(Nc3ccc(NC4CN(CCF)C4)cc3OC)ncc2C(F)(F)F)c1?
Answer: Potency [1]: 7.57 µM (active); Potency [3]: inactive; Potency [4]: 16.6 µM (active); Potency [11]: 2.63 µM (active); Potency [5]: 3.32 µM (active); Potency [6]: 9.34 µM (active); Potency [8]: 13.2 µM (active)

Question: With CCCCc1nc2cc(/C=C/C(=O)NO)ccc2n1CCN(CC)CC as the molecule, how does the Potency [1] read?
Answer: 27.3 µM (active)

Question: And the Potency [3]?
Answer: inactive

Question: What about the Potency [10] of the same molecule?
Answer: 0.662 µM (active)

Question: What about the Potency [4] of the same molecule?
Answer: 0.833 µM (active)

Question: What about the Potency [11] of the same molecule?
Answer: 0.332 µM (active)

Question: And the Potency [5]?
Answer: 0.833 µM (active)

Question: What about the Potency [6] of the same molecule?
Answer: 0.833 µM (active)

Question: And the Potency [7]?
Answer: 0.833 µM (active)

Question: With C[C@@H](N)c1ccc(C(=O)Nc2ccnc3[nH]ccc23)cc1 as the molecule, how does the activation [1] read?
Answer: 21.5%

Question: And the Potency [3]?
Answer: inactive

Question: And the Potency [9]?
Answer: inactive

Question: What about the Potency [6] of the same molecule?
Answer: 18.6 µM (active)

Question: And the Potency [7]?
Answer: 16.6 µM (active)

Question: What about the Potency [8] of the same molecule?
Answer: 14.8 µM (active)

Question: Which results are given for O=C(/C=C/C=C/c1ccc2c(c1)OCO2)N1CCCCC1?
Answer: activation [1]: -7.63%; Potency [3]: inactive; viability [10]: 96.4%; Potency [5]: inactive; Potency [6]: inactive; Potency [7]: inactive; Potency [8]: inactive

Question: Which activation [1] does the source give for CC(C(=O)O)c1ccc2c(c1)[nH]c1ccc(Cl)cc12 (stereo not given) here?
Answer: 8.47% and -3.82%

Question: What about the Potency [2] of the same molecule?
Answer: 15.9 µM (active)

Question: And the Potency [12]?
Answer: inactive

Question: What about the Potency [13] of the same molecule?
Answer: 6.34 µM (active)

Question: What about the Potency [9] of the same molecule?
Answer: inactive

Question: What does the source list for COc1ccccc1C(=O)Nc1cc2c(cc1N1CCCC1)n(C)c(=O)n2C?
Answer: activation [1]: -44.7%; Potency [3]: inactive; Potency [11]: 16.6 µM (active); Potency [5]: 26.3 µM (active)

Question: Which activation [1] does the source give for O=C1OCc2cc3cccc(O[C@@H]4O[C@H](CO)[C@@H](O)[C@H](O)[C@H]4O)c3c(O)c21 here?
Answer: -11.5%

Question: What about the Potency [2] of the same molecule?
Answer: 13.9 µM (active)

Question: With Cc1cc2c(N3CCCC3)nc(N3CCCC3)nc2n1C as the molecule, how does the activation [1] read?
Answer: -16.7%

Question: What about the Potency [2] of the same molecule?
Answer: 14.2 µM (active)

Question: And the Potency [9]?
Answer: inactive

Question: What about the Potency [14] of the same molecule?
Answer: 11.3 µM (active)
